Compound activity as filed in PubChem BioAssay.
Tau fluor counter: counter-screen for tau fibril formation inhibitors; AID 1463; Potency, µM (doses to about 57.7 µM), inactives show at the highest dose activity change, negative = decrease; tau K18 P301L Alexa594 fluorescence, heparin fibrillization; 0.93% of 280,000 active; note: nearly all actives have a fitted effect of over 55% in size
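Human K18 P301L tau (15 uM unlabeled plus 0.24 uM Alexa 594-labeled, final) in 100 mM sodium acetate pH 7 was mixed with compound and 20 uM heparin and incubated 6 hr at 37 C.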
VDR inhibitor: blocks the human vitamin D receptor; P11473; VDR-SRC2-3 peptide fluorescence polarization, 2 h; Potency, µM, without a hit: max response, negative = inhibition, actives largely listed as inhibitors; 0.93% of 400,000 active
Target sequence (P11473 whole entry, looked up): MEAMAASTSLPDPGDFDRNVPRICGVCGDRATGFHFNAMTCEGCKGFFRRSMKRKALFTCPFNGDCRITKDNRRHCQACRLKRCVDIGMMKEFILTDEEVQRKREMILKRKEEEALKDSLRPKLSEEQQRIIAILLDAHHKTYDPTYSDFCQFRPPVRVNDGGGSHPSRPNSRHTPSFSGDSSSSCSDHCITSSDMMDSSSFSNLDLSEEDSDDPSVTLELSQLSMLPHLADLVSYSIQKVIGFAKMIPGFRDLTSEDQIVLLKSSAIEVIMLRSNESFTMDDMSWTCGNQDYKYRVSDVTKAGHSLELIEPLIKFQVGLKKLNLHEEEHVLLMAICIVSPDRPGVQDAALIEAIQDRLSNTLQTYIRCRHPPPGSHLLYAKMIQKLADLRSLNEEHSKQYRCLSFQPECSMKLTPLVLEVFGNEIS
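The screen uses fluorescence polarization to detect compounds that interfere with recruitment of the SRC2-3 coactivator peptide to VDR; plates are read after 2 h at room temperature.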
Tau fibril FP: inhibitors of human tau fibril formation; Potency, µM (top dose mostly 57.7 µM), inactives show at the highest dose activity, negative = inhibition, hits mostly inhibitors; AID 1468; 0.39% of 280,000 active; P10636; K18 P301L tau heparin fibrillization, Alexa594 FP, 6 h; note: nearly all actives have a fitted effect of over 55% in size
Target sequence (P10636 561-689 P618L limits assumed): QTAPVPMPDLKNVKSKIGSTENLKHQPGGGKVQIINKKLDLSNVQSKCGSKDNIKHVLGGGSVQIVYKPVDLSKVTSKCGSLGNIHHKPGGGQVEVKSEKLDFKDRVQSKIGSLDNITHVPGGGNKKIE
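Read-out: fluorescence polarization of Alexa 594-labeled tau (0.24 uM), 555 nm excitation, 632 nm emission. Mixtures held 15 uM unlabeled K18 P301L, compound and 20 uM heparin, pH 7 acetate buffer, incubated 6 hr at 37 C.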
Sfp inh: inhibitors of Bacillus subtilis Sfp phosphopantetheinyl transferase | 3.5% of 310,000 active | Biochemical Sfp PPTase activity, qHTS | Potency, µM, for the others: largest response in the series, negative = inhibition, usual class: inhibitors | AID 1490 | Q9F4F7;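 note: the enzyme is Sfp with the accession as filed and its product quenches rhodamine fluorescence; 0% = enzyme reaction without inhibitor and -100% = no enzyme wells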
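After 15 min at room temperature with compound, 15 nM Sfp received 5 uM rhodamine-CoA plus 12.5 uM BHQ-2-ybbR (50 mM Hepes pH 7.6, 10 mM MgCl2). Rate came from the fluorescence difference over 30 min, ex 525/em 598 nm.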
Tau fibril ThT: inhibitors of human tau fibril formation, thioflavin T binding; recombinant tau K18 P301L (four-repeat tau fragment), heparin-induced fibrillization, ThT fluorescence; Potency, µM (top dose mostly 57.4 µM), for inactives: at the top dose activity, negative = inhibition, most hits filed as inhibitors; 2.1% of 270,000 active; note: nearly all actives have a fitted effect of over 55% in size
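K18 P301L tau (15 uM + 0.24 uM Alexa 594-tagged), heparin 20 uM, NaOAc pH 7, 6 h 37 C; ThT 30 uM, 1 h RT, ex 450/em 510 nm.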
PLK1 PBD block: blocks phosphopeptide binding to human PLK1 polo-box domain; P53350; Plk1 PBD binding of FITC phosphopeptide, fluorescence polarization; Potency, µM, inactives show max response, negative = inhibition, actives largely listed as inhibitors; 2.8% of 360,000 active; note: series mostly up to about 57 µM; nearly all actives have a fitted effect of over 65% in size
Numbers without * were called inactive; [ ] = dose if it differs, or a comment. Rows were chosen to be rich in hits. Some 6% of all compounds tested hit in one or more screens of this group. Calls come from the whole dose curve; as a rule, active = well fitted curve in the direction sought with a large enough effect; inconclusive = small, poorly fitted or top-dose-only effect, or another doubt; inactive = no such curve, though single readings can be large; an effect the other way counts as inactive or inconclusive. Unless noted, % is set by controls: 0 for no effect and ±100 for the full control effect; potency is the fitted concentration of half-maximal effect.

`CCC(c1ccccc1)C(CC)c1cc(O)c(O)c(O)c1` (stereo not given) gave VDR inhibitor inconclusive and PLK1 PBD block 6µM*.
Screening Cn1cccc1C(=O)OCc1ccc(C(C)(C)C)cc1 returned VDR inhibitor -5%, Sfp inh 9% and PLK1 PBD block -2%.
For COc1ccc(NC(=S)NCCCCCC(=O)C[N+](=O)[O-])cc1 the results were Tau fluor counter -15%, VDR inhibitor inconclusive, Tau fibril FP 5%, Sfp inh -34%, Tau fibril ThT inconclusive and PLK1 PBD block 24µM*.
`COc1ccc(C(=S)N2CCC(C(N)=O)CC2)cc1Br` gave Tau fluor counter -1%, VDR inhibitor -7%, Tau fibril FP -3%, Sfp inh 40µM*, Tau fibril ThT -1% and PLK1 PBD block 19µM*.
Screening COCCn1c(=O)c(-c2cccc(C#N)c2)nc2cnc(N3CCNCC3)nc21 returned VDR inhibitor -25% and Sfp inh 4%.
Cc1ccc(C)c(C(=O)CSc2n[nH]c(C(C)C)n2)c1 was read as Tau fluor counter -13%, VDR inhibitor 4%, Tau fibril FP -5%, Sfp inh -7%, Tau fibril ThT -14% and PLK1 PBD block inconclusive.
For COC(=O)c1c(NC(=O)/C(C#N)=C/c2ccccc2)sc2c1CCC2 the results were Tau fluor counter -5%, VDR inhibitor inconclusive, Tau fibril FP -5% and Tau fibril ThT -17%.
COC(=O)c1ccc(NC(=O)c2c(NCc3ccc(C)o3)sc3c2CCCC3)cc1 was read as Tau fluor counter inconclusive, VDR inhibitor -8%, Tau fibril FP 0% and Tau fibril ThT inconclusive.
`Cc1ccc(CCNS(=O)(=O)c2cc(Br)cnc2N)cc1` gave VDR inhibitor -18%, Sfp inh 7% and PLK1 PBD block -14%.
`C(=C\c1ccccc1)/CSc1nnc(-c2ccccn2)n1Cc1ccco1` gave Tau fluor counter -5%, VDR inhibitor -14%, Tau fibril FP -6%, Sfp inh 32µM*, Tau fibril ThT -17% and PLK1 PBD block -10%.
`CC(=O)Nc1ccc(CN(C)c2c(C)nc3ccc(C(=O)N4CCN(C(C)=O)CC4)cn23)cc1` gave PLK1 PBD block -7%.
Screening COc1ccc(/C(O)=C2/C(=O)C(=O)N(CCN3CCOCC3)C2c2ccccn2)cc1 (stereo not given) returned Tau fluor counter -10%, VDR inhibitor -20%, Tau fibril FP -11%, Sfp inh 50µM*, Tau fibril ThT inconclusive and PLK1 PBD block inconclusive.
Screening COc1ccc(CCNC(=S)Nc2ccc(OC)cc2)cc1 returned Tau fluor counter -22%, VDR inhibitor -23%, Tau fibril FP 6%, Sfp inh 13%, Tau fibril ThT -12% and PLK1 PBD block 21µM*.
For N#Cc1c(NC(=O)c2ccc(Br)o2)n(-c2ccccc2)c2nc3ccccc3nc12 the results were Tau fluor counter -26%, VDR inhibitor 8.9µM*, Tau fibril FP -14%, Sfp inh -7%, Tau fibril ThT 25µM* and PLK1 PBD block inconclusive.
For Cc1[nH]c2ccccc2c1SCCNC(=O)c1ccc(F)cc1 the results were Tau fluor counter inconclusive, VDR inhibitor 6%, Tau fibril FP 19% and Tau fibril ThT -10%.
Screening Oc1ccc(Cl)cc1/C=C/c1ccc2cccc(O)c2n1 returned Tau fluor counter 25µM*[quencher], VDR inhibitor 8%, Tau fibril FP inconclusive, Sfp inh 13%, Tau fibril ThT inconclusive and PLK1 PBD block 9%.
Screening Cc1cc(C)c(NC(=O)CN(C)S(=O)(=O)c2ccc3c(c2)CCC(=O)N3)c(C)c1 returned Tau fluor counter 2%, VDR inhibitor -3%, Tau fibril FP -5% and Tau fibril ThT 2%.
For CCN1CCN(c2cc(C)c3cc(NC(=O)/C=C/c4cccc(OC)c4OC)ccc3n2)CC1 the results were Tau fluor counter 18µM*[quencher], VDR inhibitor 6%, Tau fibril FP 16% and Tau fibril ThT 3.2µM*.
For Cc1ccc(-c2cc(-c3ccccc3Cl)c(C#N)c(N)n2)o1 the results were Tau fluor counter -28%, VDR inhibitor -9%, Tau fibril FP -9%, Sfp inh 11µM*, Tau fibril ThT 32µM* and PLK1 PBD block inconclusive.
O=c1[nH]c(-c2ccc(F)cc2)nc2c1sc(=S)n2-c1ccccc1 was read as Tau fluor counter -7%, VDR inhibitor 6%, Tau fibril FP 0%, Sfp inh -11%, Tau fibril ThT -1% and PLK1 PBD block inconclusive.
For Cc1cc(O)c(N=Cc2cc3c(cc2[N+](=O)[O-])OCO3)cc1C the results were VDR inhibitor -6% and PLK1 PBD block -6%.
For COc1cccc(-c2nnc(SCC(=O)Nc3ccc4c(c3)OCCO4)n2Cc2ccco2)c1 the results were Tau fluor counter -27%, VDR inhibitor 10%, Tau fibril FP -2%, Sfp inh inconclusive, Tau fibril ThT -18% and PLK1 PBD block -5%.
For N#C/C(=C(/O)c1ccc2c(c1)OCO2)c1nc2cc(C(F)(F)F)ccc2s1 the results were VDR inhibitor -4%, Sfp inh -27% and PLK1 PBD block inconclusive.
Screening Cc1ccc(NC(=O)CN2C(=O)C(c3ccc(F)cc3)=NC23CCCCC3)c(C)c1 returned Tau fluor counter -15%, VDR inhibitor 7%, Tau fibril FP -10% and Tau fibril ThT -1%.
`Cc1cccc(C)c1NC(=O)c1csc(COCCO)n1` gave PLK1 PBD block -18%.
For c1ccc(-n2c(SCc3nc(-c4cccs4)no3)nnc2-c2ccco2)cc1 the results were Tau fluor counter -10%, VDR inhibitor 3%, Tau fibril FP -1%, Sfp inh -10%, Tau fibril ThT -17% and PLK1 PBD block -4%.
CN(CCO)c1ccc(C=NNc2ccc([N+](=O)[O-])cc2S(=O)(=O)Nc2ccccc2C(=O)O)cc1 was read as VDR inhibitor 79µM* and PLK1 PBD block 21µM*.
